Source: PubChem BioAssay (EPA / NIEHS)
Records with an inconclusive call do not appear. Calls of active or inactive are those of the source. Rule for the calls: active = hit-call score of the fitted dose curve at least 0.9, where 1 is the maximum; inconclusive = response in the unintended direction; inactive = score below 0.9.

target: human RAR-related Orphan Receptor beta (RORb), RORB (gene 6096) (UniProt Q92753); assay: ATG_RORb_TRANS: Attagene TRANS-FACTORIAL HepG2 Assay for human RAR-related Orphan Receptor beta (RORb) (AID 2283010)
Experimental: ATG_TRANS is a cell-based, multiplexed-readout assay that uses HepG2, a human liver cell line, with measurements taken at 24 hours after chemical dosing in a 24-well plate.ATG_RORb_TRANS is one of 30 assay component(s) measured or calculated from the ATG_TRANS assay. It is designed to make measurements of mRNA induction, a form of inducible reporter, as detected with fluorescence intensity signals by Reverse transcription polymerase chain reaction (RT-PCR) and Capillary electrophoresis technology.Data from the assay component ATG_RORb_TRANS was analyzed into 1 assay endpoint. This assay endpoint, ATG_RORb_TRANS, was analyzed in the positive analysis fitting direction relative to DMSO as the negative control and baseline of activity. Using a type of inducible reporter, measures of mRNA for gain-of-signal activity can be used to understand the reporter gene at the transcription factor-level as they relate to the gene RORB. Furthermore, this assay endpoint can be referred to as a primary readout, because this assay has produced multiple assay endpoints where this one serves a reporter gene function. To generalize the intended target to other relatable targets, this assay endpoint is annotated to the nuclear receptor intended target family, where the subfamily is orphan.
Human liver HepG2 cells are transiently transfected with multiple reporter transcription units (MRTUs) in 6-well plates using FuGene 6 reagent (Roche; 3 ml FuGene/1 mg DNA). The MRTU constructs are regulated by a cis-regulating element (promoter). […] A major difference between the CIS and TRANS system is that in CIS activities of endogenous TFs are measured, whereas the TRANS assay evaluates changes in activities of exogenous, chimeric NR-Gal4 proteins. […] At the end of 24 hour incubation, total RNA was isolated using TriZol reagent (Invitrogen). The isolated RNA is then reverse-transcribed using oligo(dT) primer and Mo-MLV reverse transcriptase (Invitrogen) with DNAse I (Ambion) treatment for 30 min. The one-tenth of the produced cDNA was amplified by PCR using Taq DNA polymerase (Invitrogen) and two reporter sequence-specific primers. The PCR products were fluorescently labeled by primer extension with 6-arboxyfluorescein (6-FAM) 5'-labeled reporter sequence-specific primer (2 min at 95 C, 20 s at 68 C and 10 min at 72 C) and these products were digested with 5U of HpaI (New England Biolabs) for 2h at 37 C. The fragments were purified using Qiaquick PCR columns (Qiagen), analyzed on an ABI 3130xL genetic analyzer (Applied Biosystems) with peak positions identified by using a set of X-rhodamine (ROX)-labeled MapMarker1000 molecular weight standards (BioVentures). The raw capillary electrophoresis data was processed using Attagraph software (Attagene).

human RAR-related Orphan Receptor beta (RORb), RORB (gene 6096), sequence (Q92753 whole entry, looked up): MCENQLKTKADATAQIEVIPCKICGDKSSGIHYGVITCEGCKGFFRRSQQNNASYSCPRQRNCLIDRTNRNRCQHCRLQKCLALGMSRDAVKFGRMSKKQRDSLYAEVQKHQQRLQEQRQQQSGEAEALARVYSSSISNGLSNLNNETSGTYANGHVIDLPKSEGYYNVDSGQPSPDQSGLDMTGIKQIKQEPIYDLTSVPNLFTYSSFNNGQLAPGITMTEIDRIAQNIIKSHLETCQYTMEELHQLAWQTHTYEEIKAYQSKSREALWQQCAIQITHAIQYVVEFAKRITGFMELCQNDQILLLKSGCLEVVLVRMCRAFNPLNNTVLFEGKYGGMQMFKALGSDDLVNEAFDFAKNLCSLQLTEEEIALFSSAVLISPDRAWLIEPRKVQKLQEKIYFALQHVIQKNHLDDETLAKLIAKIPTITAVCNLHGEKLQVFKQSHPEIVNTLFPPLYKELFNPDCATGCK

Question: With CCOP(=O)(NC(C)C)Oc1ccc(SC)c(C)c1 (stereo unspecified) as the molecule, how does the outcome read?
Answer: The outcome was “inactive”.

Question: CNC(=O)Oc1cccc2c1OC(C)(C)O2 was tested. Which outcome did it give?
Answer: The outcome was “inactive”.

Question: Which outcome does the source give for CCC(=NOC/C=C/Cl)C1=C(O)CC(C2CCOCC2)CC1=O (stereo unspecified) here?
Answer: Its outcome is “inactive”.

Question: For C#CC(C)(C)NC(=O)c1cc(Cl)cc(Cl)c1, which outcome is on record?
Answer: Its outcome is “inactive”.

Question: O=[N+]([O-])c1cc(C(F)(F)F)c(Cl)c([N+](=O)[O-])c1Nc1ncc(C(F)(F)F)cc1Cl was tested. Which outcome did it give?
Answer: The outcome was “inactive”.

Question: For COP(=O)(OC)SCn1c(=O)oc2cc(Cl)cnc21, which outcome is on record?
Answer: The outcome was “inactive”.

Question: CC(C)=CC1C(C(=O)OCN2C(=O)C3=C(CCCC3)C2=O)C1(C)C (stereo unspecified) was tested. Which outcome did it give?
Answer: The outcome was “inactive”.

Question: How did the outcome turn out when CCOP(=O)(SC(C)CC)N1CCSC1=O (stereo unspecified) was run?
Answer: The outcome was “inactive”.

Question: CCOP(=S)(Oc1cnc(C(C)(C)C)nc1)OC(C)C (stereo unspecified) was tested. Which outcome did it give?
Answer: Its outcome is “inactive”.

Question: With CC(=NC#N)N(C)Cc1ccc(Cl)nc1 as the molecule, how does the outcome read?
Answer: The outcome was “inactive”.

Question: With CCOP(=S)(OCC)OC(Cl)C(Cl)(Cl)Cl (stereo unspecified) as the molecule, how does the outcome read?
Answer: Its outcome is “inactive”.

Question: How did the outcome turn out when CCCOc1nn(C(=O)NS(=O)(=O)c2ccccc2C(=O)OC)c(=O)n1C was run?
Answer: Its outcome is “inactive”.

Question: With CNC(=O)ON=C(C)SC as the molecule, how does the outcome read?
Answer: Its outcome is “inactive”.

Question: For COP(=O)(OC)C(O)C(Cl)(Cl)Cl (stereo unspecified), which outcome is on record?
Answer: Its outcome is “inactive”.

Question: With CC[C@H](C)[C@H]1O[C@]2(C=C[C@@H]1C)C[C@@H]1C[C@@H](C/C=C(\C)[C@@H](O[C@H]3C[C@H](OC)[C@@H](O[C@H]4C[C@H](OC)[C@@H](NC)[C@H](C)O4)[C@H](C)O3)[C@@H](C)/C=C/C=C3\CO[C@@H]4[C@H](O)C(C)=C[C@@H](C(=O)O1)[C@]34O)O2 as the molecule, how does the outcome read?
Answer: The outcome was “inactive”.

Question: With CC(C1CC1)C(O)(Cn1cncn1)c1ccc(Cl)cc1 (stereo unspecified) as the molecule, how does the outcome read?
Answer: Its outcome is “inactive”.

Question: CCCCOC(=O)c1ccccc1C(=O)O was tested. Which outcome did it give?
Answer: The outcome was “inactive”.

Question: Nc1nc(N)nc(NC2CC2)n1 was tested. Which outcome did it give?
Answer: The outcome was “inactive”.

Question: With Cc1ccn2nc(S(=O)(=O)Nc3c(F)cccc3F)nc2n1 as the molecule, how does the outcome read?
Answer: Its outcome is “inactive”.

Question: For Cc1nn(-c2cc(NS(C)(=O)=O)c(Cl)cc2Cl)c(=O)n1C(F)F, which outcome is on record?
Answer: Its outcome is “inactive”.

Question: How did the outcome turn out when CCOP(=S)(OCC)Oc1ccc2c(C)c(Cl)c(=O)oc2c1 was run?
Answer: The outcome was “inactive”.

Question: Which outcome does the source give for CCCSP(=O)(OCC)Oc1ccc(Br)cc1Cl (stereo unspecified) here?
Answer: Its outcome is “inactive”.

Question: With CN(C)NC(=O)CCC(=O)O as the molecule, how does the outcome read?
Answer: Its outcome is “inactive”.

Question: With CCCCOC(=O)[C@@H](C)Oc1ccc(Oc2ccc(C#N)cc2F)cc1 as the molecule, how does the outcome read?
Answer: Its outcome is “inactive”.

Question: With O=c1ccc(=O)[nH][nH]1 as the molecule, how does the outcome read?
Answer: The outcome was “inactive”.

Question: How did the outcome turn out when CSc1nnc(C(C)(C)C)c(=O)n1N was run?
Answer: The outcome was “inactive”.

Question: COP(=O)(NC(C)=O)SC (stereo unspecified) was tested. Which outcome did it give?
Answer: The outcome was “inactive”.

Question: CCCSP(=O)(OCC)SCCC was tested. Which outcome did it give?
Answer: Its outcome is “inactive”.

Question: With CNC(=O)ON=C(SC)C(=O)N(C)C as the molecule, how does the outcome read?
Answer: Its outcome is “inactive”.

Question: CN(C)[C@@H]1C(=O)C(C(N)=O)=C(O)[C@@]2(O)C(=O)C3=C(O)c4c(O)cccc4[C@@](C)(O)[C@H]3[C@H](O)[C@@H]12 was tested. Which outcome did it give?
Answer: Its outcome is “inactive”.

Question: For CCOP(=S)(OCC)Oc1ccc([N+](=O)[O-])cc1, which outcome is on record?
Answer: Its outcome is “inactive”.
